Measured values from PubChem BioAssay (NCI).
Compounds without any hit were thinned out: in the full panel of roughly 83,000, 20% have a hit.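 Assay: single dose, 48 h. Readout: percent growth (0 = no net growth; negative = cell death). Active: <10.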 Active and inactive are the calls of the source.

Legend:
Experiment in all cases: NCI-60 one-dose screen, 48 h (100 = growth as untreated, 0 = no growth, -100 = all killed)
Settings in all cases: 10 µM unless noted
DU-145 prostate = system: DU-145 prostate
K-562 leukemia = system: K-562 leukemia
MALME-3M melanoma = system: MALME-3M melanoma
MDA-MB-231 breast = system: MDA-MB-231 breast
RXF 393 renal = system: RXF 393 renal
SF-268 CNS = system: SF-268 CNS
SF-295 CNS = system: SF-295 CNS
SF-539 CNS = system: SF-539 CNS
UACC-257 melanoma = system: UACC-257 melanoma
M14 melanoma = system: M14 melanoma
HCT-15 colon = system: HCT-15 colon
HT29 colon = system: HT29 colon
SNB-75 CNS = system: SNB-75 CNS
SNB-19 CNS = system: SNB-19 CNS
U251 CNS = system: U251 CNS
PC-3 prostate = system: PC-3 prostate
SK-MEL-5 melanoma = system: SK-MEL-5 melanoma
UACC-62 melanoma = system: UACC-62 melanoma
LOX IMVI melanoma = system: LOX IMVI melanoma
SK-MEL-28 melanoma = system: SK-MEL-28 melanoma

Measured: growth

C[n+]1cc2c3c(ccc2c2ccc4cc5c(cc4c21)OCO5)OCO3
active: DU-145 prostate -94.4% | K-562 leukemia -5.22% | MALME-3M melanoma -76.9% | MDA-MB-231 breast -76.2% | RXF 393 renal -77.1% | SF-268 CNS -93.1% | SF-295 CNS -63.1% | SF-539 CNS -71.8% | UACC-257 melanoma -87.6% | M14 melanoma -76.8% | HCT-15 colon -81.2% | HT29 colon -84.9% | SNB-75 CNS -78.8% | SNB-19 CNS -87.1% | U251 CNS -82.2% | PC-3 prostate -72.8% | SK-MEL-5 melanoma -99.4% | UACC-62 melanoma -66.7% | LOX IMVI melanoma -73.9% | SK-MEL-28 melanoma -92.1%

O=C1/C(=C\c2cccnc2)SC(=S)N1CCc1ccc(O)cc1
inactive: DU-145 prostate 16.6% | K-562 leukemia 36% | MALME-3M melanoma 79.6% | MDA-MB-231 breast 47.1% | RXF 393 renal 25.1% | SF-268 CNS 68.5% | SF-295 CNS 94% | SF-539 CNS 23.2% | UACC-257 melanoma 38.9% | M14 melanoma 60.2% | HCT-15 colon 19.2% | HT29 colon 105% | SNB-19 CNS 82.5% | U251 CNS 68.3% | PC-3 prostate 42.2% | SK-MEL-5 melanoma 90.1% | UACC-62 melanoma 59.9% | LOX IMVI melanoma 17.4% | SK-MEL-28 melanoma 71%
active: SNB-75 CNS -4.79%

N/C(=N\c1nc2ccccc2s1)NC(=O)Nc1cccc(Cl)c1
active: SF-539 CNS 2.83%
inactive: DU-145 prostate 52.4% | K-562 leukemia 13.9% | MALME-3M melanoma 42.6% | MDA-MB-231 breast 59.4% | RXF 393 renal 68.6% | SF-268 CNS 55.9% | SF-295 CNS 40% | UACC-257 melanoma 48.9% | M14 melanoma 10.3% | HCT-15 colon 17.9% | HT29 colon 10.2% | SNB-75 CNS 13.7% | SNB-19 CNS 42.2% | U251 CNS 26.1% | PC-3 prostate 42.4% | SK-MEL-5 melanoma 32.3% | UACC-62 melanoma 25.8% | LOX IMVI melanoma 38.9% | SK-MEL-28 melanoma 60.1%

Cn1cc(-c2csc(-c3ccccc3)n2)c2cccnc21
active: DU-145 prostate -61.4% [100 µM] | K-562 leukemia 1.43% [100 µM] | MALME-3M melanoma -44.2% [100 µM] | MDA-MB-231 breast -42.7% [100 µM] | RXF 393 renal -37.4% [100 µM] | SF-268 CNS -18.3% [100 µM] | SF-295 CNS -47.2% [100 µM] | SF-539 CNS -71% [100 µM] | UACC-257 melanoma -27.7% [100 µM] | M14 melanoma -76.6% [100 µM] | HCT-15 colon -40.3% [100 µM] | HT29 colon -67.5% [100 µM] | SNB-75 CNS -15.9% [100 µM] | SNB-19 CNS -50.2% [100 µM] | U251 CNS -33.8% [100 µM] | PC-3 prostate -16.9% [100 µM] | SK-MEL-5 melanoma -83.2% [100 µM] | UACC-62 melanoma -62.7% [100 µM] | LOX IMVI melanoma -54.3% [100 µM] | SK-MEL-28 melanoma -57.4% [100 µM]

CS(=O)(=O)c1ccc(Nc2nc(N[C@H]3CCCC[C@H]3N)nc3cc[nH]c(=O)c23)cc1
inactive: DU-145 prostate 14.4% | K-562 leukemia 10.9% | SF-295 CNS 31.4% | M14 melanoma 43.5% | HCT-15 colon 102% | HT29 colon 15.5%
active: MALME-3M melanoma -31.9% | MDA-MB-231 breast -12.9% | RXF 393 renal -54.7% | SF-268 CNS -22.8% | SF-539 CNS -11.8% | UACC-257 melanoma -5.02% | SNB-75 CNS 4.36% | SNB-19 CNS 4.85% | U251 CNS 4.89% | SK-MEL-5 melanoma -40.1% | UACC-62 melanoma -33.9% | LOX IMVI melanoma -10.7% | SK-MEL-28 melanoma 3.17%

CCOC(=O)c1c2c(n3ccc(NC(=O)OC(C)(C)C)cc13)C(=O)c1ncccc1C2=O
active: DU-145 prostate -30.2% | K-562 leukemia -23.9% | MALME-3M melanoma -21.6% | MDA-MB-231 breast 2.02% | RXF 393 renal -38.4% | SF-268 CNS -16.7% | SF-295 CNS -67.1% | SF-539 CNS -45.9% | UACC-257 melanoma -40.9% | M14 melanoma -55.8% | HCT-15 colon -69.5% | HT29 colon -50.9% | SNB-75 CNS -32.2% | SNB-19 CNS -54.4% | U251 CNS -80.8% | PC-3 prostate -1.36% | SK-MEL-5 melanoma -96% | UACC-62 melanoma -75.8% | LOX IMVI melanoma -68.8% | SK-MEL-28 melanoma -18.4%

Nc1ccc2c(c1)c(N)nn2C(=O)Nc1ccc(Cc2ccccc2)cc1
active: K-562 leukemia -5.66% | UACC-62 melanoma 7.09%
inactive: DU-145 prostate 79.3% | MALME-3M melanoma 75.3% | MDA-MB-231 breast 60.6% | RXF 393 renal 99.8% | SF-268 CNS 83.9% | SF-295 CNS 48% | SF-539 CNS 73.6% | UACC-257 melanoma 79.1% | M14 melanoma 46.8% | HCT-15 colon 44.5% | HT29 colon 76.8% | SNB-75 CNS 126% | SNB-19 CNS 105% | U251 CNS 59.9% | SK-MEL-5 melanoma 71.7% | LOX IMVI melanoma 40.3% | SK-MEL-28 melanoma 115%
